The structures appear in SMILES notation. Compounds without any hit were thinned out: in the full panel of roughly 83,000, 20% have a hit.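 Interpretation: 100, growth as untreated; towards 0, rising growth inhibition; 0, no net growth; 0 to -100, cell death. Compounds scoring below 10 were considered active.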 Values without a mark were called inactive. Activity calls are given as the source filed them.

Some test systems named below: DU-145 prostate; K-562 leukemia; MALME-3M melanoma; MDA-MB-231 breast; RXF 393 renal; SF-268 CNS; SF-295 CNS; SF-539 CNS; UACC-257 melanoma; M14 melanoma; HCT-15 colon; HT29 colon; SNB-75 CNS; SNB-19 CNS; U251 CNS; PC-3 prostate; SK-MEL-5 melanoma; UACC-62 melanoma; LOX IMVI melanoma; SK-MEL-28 melanoma.
What all share (test): NCI-60 one-dose screen, 48 h (100 = growth as untreated, 0 = no growth, -100 = all killed)
Holding throughout (conditions): 10 µM unless noted

As to `Cc1cccc(Cl)c1NC(=O)c1cnc(Nc2cc(N3CCOCC3)cc(N3CCOCC3)c2)s1`, the growth is 3.54% (active) in the experiment on DU-145 prostate; 5.18% (active) with K-562 leukemia; 61.3% in the experiment on MALME-3M melanoma; 20.5% with MDA-MB-231 breast; -30% (active) in the experiment with RXF 393 renal; 34% in the experiment with SF-268 CNS. Further, the growth in the experiment with SF-295 CNS was 34%; in the experiment on SF-539 CNS it was 6.88% (active); with UACC-257 melanoma it was 64.3%; in the experiment on M14 melanoma it was 35.9%; in the experiment on HCT-15 colon, 22.2%; in the experiment with HT29 colon, -10.2% (active). The growth was -43.3% (active) in the experiment with SNB-75 CNS; 47.4% with SNB-19 CNS; 54.6% with U251 CNS; 45.7% with PC-3 prostate; 65.1% in the experiment with SK-MEL-5 melanoma; 41.6% in the experiment with UACC-62 melanoma. Also, the growth in the experiment with LOX IMVI melanoma was -71.8% (active); in the experiment with SK-MEL-28 melanoma, 63.6%.
Consider `Cc1cc(C2(c3ccc(O)c(C)c3)OS(=O)(=O)c3ccccc32)ccc1O`, for which the growth was 122% with DU-145 prostate; 104% in the experiment on K-562 leukemia; 91.7% with MALME-3M melanoma; 102% in the experiment on MDA-MB-231 breast; 98.5% in the experiment with RXF 393 renal; 112% with SF-268 CNS. Also, the growth in the experiment with SF-295 CNS was 105%; in the experiment with SF-539 CNS, 99%; in the experiment on UACC-257 melanoma, 100%; with M14 melanoma, 99.9%; in the experiment on HCT-15 colon it was 117%; with HT29 colon, 115%. For the same molecule, the growth was 91.6% in the experiment with SNB-75 CNS; 105% in the experiment on SNB-19 CNS; 107% with U251 CNS; 90.8% with PC-3 prostate; 103% in the experiment with SK-MEL-5 melanoma; 107% with UACC-62 melanoma. Also, the growth in the experiment on LOX IMVI melanoma was 104%.
As to `COc1cc2nccc(Oc3ccc(NC(=O)C4(C(=O)Nc5ccc(F)cc5)CC4)cc3)c2cc1OC`, the growth in the experiment on DU-145 prostate was 27.3%; in the experiment on K-562 leukemia it was 0.49% (active); in the experiment with MALME-3M melanoma, 0.11% (active); in the experiment with MDA-MB-231 breast, 4.99% (active); in the experiment on RXF 393 renal it was -25.5% (active); in the experiment on SF-268 CNS, 34%. Besides, the growth in the experiment with SF-295 CNS was -8.99% (active); in the experiment with SF-539 CNS, -10.2% (active); with UACC-257 melanoma, -12.6% (active); with M14 melanoma, -11.6% (active); in the experiment with HCT-15 colon it was 5.75% (active); with HT29 colon, -19.1% (active). In addition, the growth in the experiment with SNB-75 CNS is -18.9% (active); in the experiment on SNB-19 CNS it was 29.9%; with U251 CNS it was 25.1%; in the experiment with PC-3 prostate, 20.8%; in the experiment with SK-MEL-5 melanoma it was 3.39% (active); in the experiment with UACC-62 melanoma, -12.2% (active). The growth with LOX IMVI melanoma was -71.2% (active); with SK-MEL-28 melanoma it was 1.37% (active).
For the molecule `CNC(=O)c1cc(Oc2ccc(NC(=O)Nc3cc(C(C)(C)C)nn3-c3ccc4ncccc4c3)c(F)c2)ccn1`, the growth is -22.1% (active) in the experiment with DU-145 prostate; -7.14% (active) in the experiment on K-562 leukemia; -59.5% (active) in the experiment with MALME-3M melanoma; -9.49% (active) with MDA-MB-231 breast; -71% (active) in the experiment with RXF 393 renal; -19.8% (active) with SF-268 CNS. Besides, the growth was -13.1% (active) in the experiment on SF-295 CNS; -66.4% (active) in the experiment on SF-539 CNS; -24.3% (active) in the experiment on UACC-257 melanoma; -71.4% (active) with M14 melanoma; -12.9% (active) in the experiment on HCT-15 colon; -45.3% (active) in the experiment on HT29 colon. In addition, the growth in the experiment with SNB-75 CNS is -94% (active); in the experiment on SNB-19 CNS, 1.45% (active); in the experiment on U251 CNS, -21.7% (active); with PC-3 prostate, -23.6% (active); in the experiment on SK-MEL-5 melanoma, -83.5% (active); in the experiment on UACC-62 melanoma, -52% (active). In addition, the values for the growth in the experiment on LOX IMVI melanoma and in the experiment on SK-MEL-28 melanoma were -72.9% (active) and -45.5% (active), respectively.
For `COc1ccc(Cc2cc(-c3ccccc3C)n[nH]c2=O)cc1`, the growth in the experiment on DU-145 prostate is 93.2%; with K-562 leukemia, 110%; in the experiment with MALME-3M melanoma it was 154%; with MDA-MB-231 breast, 84.6%; in the experiment with RXF 393 renal it was 99.2%; in the experiment with SF-268 CNS, 85%. The growth in the experiment on SF-295 CNS was 116%; in the experiment on SF-539 CNS, 97.8%; in the experiment on UACC-257 melanoma, 119%; with M14 melanoma it was 115%; in the experiment with HCT-15 colon, 107%; with HT29 colon, 98.1%. In addition, the growth in the experiment with SNB-75 CNS was 72.7%; in the experiment on SNB-19 CNS, 87.1%; in the experiment with U251 CNS, 100%; in the experiment on PC-3 prostate it was 81.7%; in the experiment with SK-MEL-5 melanoma it was 99.2%; with UACC-62 melanoma, 94.8%. For the same molecule, the growth with LOX IMVI melanoma was 109%; with SK-MEL-28 melanoma it was 106%.
In the case of `COCCOc1cnc2ccn([C@H](C)c3nnc4c(F)cc(-c5cnn(C)c5)cn34)c(=O)c2c1`, the growth is 91.2% in the experiment on DU-145 prostate; 96.8% with K-562 leukemia; 9.06% (active) in the experiment with MALME-3M melanoma; 63.9% in the experiment on MDA-MB-231 breast; 81.2% in the experiment with RXF 393 renal; 85.9% in the experiment with SF-268 CNS. For the same molecule, the growth is 67.4% with SF-295 CNS; 99.1% in the experiment with SF-539 CNS; 69.1% in the experiment on UACC-257 melanoma; 91.6% with M14 melanoma; 95.5% in the experiment on HCT-15 colon; 104% in the experiment on HT29 colon. Besides, the growth is 93.2% in the experiment with SNB-75 CNS; 73.9% with SNB-19 CNS; 92.2% in the experiment on U251 CNS; 78.7% with PC-3 prostate; 47.5% in the experiment with SK-MEL-5 melanoma; 20.7% with UACC-62 melanoma. Moreover, the growth in the experiment on LOX IMVI melanoma is 61.5%; in the experiment with SK-MEL-28 melanoma it was 44%.
With `O=c1[nH]ccc2c(S(=O)(=O)N3CCCNCC3)cccc12`, the growth in the experiment on DU-145 prostate was 62.2%; with K-562 leukemia, 104%; in the experiment on MALME-3M melanoma it was 82.2%; in the experiment on MDA-MB-231 breast, 87.3%; in the experiment on RXF 393 renal it was 57.8%; in the experiment with SF-268 CNS it was 54.3%. Also, the growth is 74.5% in the experiment with SF-295 CNS; 76.5% in the experiment with SF-539 CNS; 99.1% in the experiment with UACC-257 melanoma; 88.3% in the experiment on M14 melanoma; 93.3% in the experiment on HCT-15 colon; 82.2% in the experiment with HT29 colon. The growth with SNB-75 CNS is 54.6%; with SNB-19 CNS it was 97.4%; in the experiment on U251 CNS, 101%; in the experiment on PC-3 prostate, 86.9%; in the experiment on SK-MEL-5 melanoma, 109%; with UACC-62 melanoma, 70.1%. In addition, the growth with LOX IMVI melanoma is 90.6%.

(Values after PubChem BioAssay (NCI).)
